Test results reported in ChEMBL document CHEMBL3988442, “University of Dundee, Small-Polar-MMV Screening Library” (2021).
For some of these results: Entries with a potency or affinity are not part of this list.

Legend:
Parameters in all cases: scale not given: direction of the effect not stated beside the values
[1] = biological target: Protein translocase subunit SecA (Escherichia coli (strain K12)) (UniProt P10408); assay: Assay to Identify E. coli SecA ATPase Inhibitors; assay type: functional; conditions: 30 µM
[2] = biological target: T1, Ubiquitin-activating enzyme e1, putative (Leishmania donovani (strain BPK282A1)) (UniProt E9BSI1); assay: Leishmania donovani Ubiquitin Activating Enzyme (LdE1); assay type: functional; conditions: 30 µM
T1 sequence (whole entry): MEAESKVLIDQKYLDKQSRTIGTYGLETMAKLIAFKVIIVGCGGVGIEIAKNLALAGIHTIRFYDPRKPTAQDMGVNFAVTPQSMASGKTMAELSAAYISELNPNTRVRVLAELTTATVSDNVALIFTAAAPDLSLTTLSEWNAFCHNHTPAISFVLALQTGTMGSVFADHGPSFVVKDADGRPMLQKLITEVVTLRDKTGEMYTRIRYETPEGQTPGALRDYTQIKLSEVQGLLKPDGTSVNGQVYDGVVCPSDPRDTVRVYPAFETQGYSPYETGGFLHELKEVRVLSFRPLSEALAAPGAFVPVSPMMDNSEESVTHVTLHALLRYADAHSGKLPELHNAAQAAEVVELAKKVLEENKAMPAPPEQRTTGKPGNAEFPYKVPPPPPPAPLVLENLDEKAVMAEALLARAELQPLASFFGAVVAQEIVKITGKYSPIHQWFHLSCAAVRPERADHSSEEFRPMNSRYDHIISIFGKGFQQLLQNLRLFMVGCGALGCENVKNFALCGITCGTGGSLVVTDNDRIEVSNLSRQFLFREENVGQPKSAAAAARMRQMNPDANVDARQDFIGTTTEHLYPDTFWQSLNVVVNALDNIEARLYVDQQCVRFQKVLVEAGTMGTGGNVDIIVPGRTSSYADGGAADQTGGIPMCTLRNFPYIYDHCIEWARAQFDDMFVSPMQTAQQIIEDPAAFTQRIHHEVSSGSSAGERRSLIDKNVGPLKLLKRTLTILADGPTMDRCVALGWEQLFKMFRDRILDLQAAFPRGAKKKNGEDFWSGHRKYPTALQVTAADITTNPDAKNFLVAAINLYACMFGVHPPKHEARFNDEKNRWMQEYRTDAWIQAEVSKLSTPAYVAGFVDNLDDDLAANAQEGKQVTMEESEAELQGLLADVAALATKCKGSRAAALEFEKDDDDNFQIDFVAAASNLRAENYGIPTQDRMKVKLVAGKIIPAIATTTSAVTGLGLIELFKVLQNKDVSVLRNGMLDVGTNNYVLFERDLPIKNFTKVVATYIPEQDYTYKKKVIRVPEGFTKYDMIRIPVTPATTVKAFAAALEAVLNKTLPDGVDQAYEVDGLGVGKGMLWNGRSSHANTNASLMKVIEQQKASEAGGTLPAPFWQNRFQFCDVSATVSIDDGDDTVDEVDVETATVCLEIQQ

[3] = biological target: AMP-activated protein kinase, AMPK (Homo sapiens) (UniProt P54646+O43741+P54619+Q9UGJ0+Q9Y478+Q13131+Q9UGI9); assay: AMP-dependent Kinase enzyme assay. An in vitro enzyme assay that detects ADP turnover that is directly proportional to AMPK activity. This uses naive AMPK that is activated during the assay with MK-8722; assay type: functional; conditions: 30 µM
[4] = biological target: Sialic acid-binding Ig-like lectin 9 (Homo sapiens) (UniProt Q9Y336); assay: Hs-Siglec9 ALPHAscreen SOP 20170721; conditions: 10 µM
Trypanosoma cruzi = assay: Trypanosoma cruzi phosphomannomutase and mannose-1-phosphate guanylyltransferase assay; assay type: functional; conditions: 10 µM
[5] = biological target: T2, Arginase-2, mitochondrial (Homo sapiens) (UniProt P78540); assay: in vitro enzyme assay to detect the production of urea directly proportional to the activity of Arginase II; assay type: functional; conditions: 33.3 µM; also: in the data most compounds retested in dose-response had high values
T2 sequence (whole entry): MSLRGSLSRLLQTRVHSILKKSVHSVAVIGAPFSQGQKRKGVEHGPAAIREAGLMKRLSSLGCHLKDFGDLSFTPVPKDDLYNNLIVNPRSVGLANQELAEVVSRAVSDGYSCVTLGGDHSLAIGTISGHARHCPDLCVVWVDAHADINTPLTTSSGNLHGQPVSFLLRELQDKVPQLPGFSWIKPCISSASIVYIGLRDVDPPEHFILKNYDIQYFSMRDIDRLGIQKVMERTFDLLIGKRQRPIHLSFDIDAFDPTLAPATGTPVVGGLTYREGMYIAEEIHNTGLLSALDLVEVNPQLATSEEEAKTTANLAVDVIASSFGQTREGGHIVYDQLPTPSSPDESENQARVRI

[6] = biological target: T3, Proteasome subunit beta (Trypanosoma cruzi) (UniProt O96673); assay: Trypanosoma cruzi proteasome chymotrypsin-like activity (TcProtChymo) assay.; also: in the data most compounds retested in dose-response had high values; assay type: functional; conditions: 9.37 µM
T3 sequence (whole entry): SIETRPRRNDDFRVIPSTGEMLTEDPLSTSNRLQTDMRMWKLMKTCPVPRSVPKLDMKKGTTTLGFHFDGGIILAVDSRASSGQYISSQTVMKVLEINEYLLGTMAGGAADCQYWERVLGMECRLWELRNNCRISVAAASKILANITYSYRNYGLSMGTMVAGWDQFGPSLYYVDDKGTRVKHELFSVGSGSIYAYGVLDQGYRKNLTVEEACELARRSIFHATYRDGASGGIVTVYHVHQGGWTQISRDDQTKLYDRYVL

Homo sapiens = species on record: Homo sapiens; assay: To identify inhibition of the IFN signalling (Jak-Stat) pathway via expression of an eGFP reporter gene under the control of an IFN-stimulated response element (ISRE) containing MxA promoter.; assay type: functional; conditions: 30 µM
[7] = biological target: T4, Tyrosyl-tRNA synthetase, putative (Trypanosoma cruzi (strain CL Brener)) (UniProt Q4DSP6); assay: Trypanosoma cruzi tyrosyl tRNA synthetase (TcYRS) _High Tyrosine SOP; assay type: functional; conditions: 30 µM; also: in the data most compounds retested in dose-response had high values
T4 sequence (whole entry): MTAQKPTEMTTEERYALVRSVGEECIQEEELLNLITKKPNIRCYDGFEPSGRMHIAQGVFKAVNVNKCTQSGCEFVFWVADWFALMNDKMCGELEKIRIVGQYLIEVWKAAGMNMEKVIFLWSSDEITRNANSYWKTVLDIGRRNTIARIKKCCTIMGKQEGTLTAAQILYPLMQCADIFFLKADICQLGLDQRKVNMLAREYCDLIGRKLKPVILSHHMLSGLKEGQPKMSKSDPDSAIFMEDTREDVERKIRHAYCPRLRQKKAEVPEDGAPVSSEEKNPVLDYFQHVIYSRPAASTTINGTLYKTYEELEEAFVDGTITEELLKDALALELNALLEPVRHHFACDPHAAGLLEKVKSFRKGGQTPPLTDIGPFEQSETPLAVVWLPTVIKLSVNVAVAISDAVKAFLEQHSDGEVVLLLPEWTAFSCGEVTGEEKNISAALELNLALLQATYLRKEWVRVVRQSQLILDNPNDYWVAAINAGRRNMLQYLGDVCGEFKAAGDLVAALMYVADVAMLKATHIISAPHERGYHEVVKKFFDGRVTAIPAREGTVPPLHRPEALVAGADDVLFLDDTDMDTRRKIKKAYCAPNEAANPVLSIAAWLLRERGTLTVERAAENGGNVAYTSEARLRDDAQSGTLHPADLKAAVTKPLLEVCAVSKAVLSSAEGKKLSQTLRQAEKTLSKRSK

[8] = biological target: T4, Tyrosyl-tRNA synthetase, putative (Trypanosoma cruzi (strain CL Brener)); assay: Trypanosoma cruzi tyrosyl tRNA synthetase (TcYRS) SOP; assay type: functional; conditions: 30 µM
[9] = biological target: Chromo domain-containing protein 1 (Saccharomyces cerevisiae (strain ATCC 204508 / S288c) (Baker's yeast)) (UniProt P32657); assay: ScCHD-1 Enzyme Inhibition Assay; assay type: functional; conditions: 30 µM; also: in the data most compounds retested in dose-response had high values
Chain of Chromo domain-containing protein 1 (Saccharomyces cerevisiae (strain ATCC 204508 / S288c) (Baker's yeast)) (P32657 whole entry, the tested form may be a part): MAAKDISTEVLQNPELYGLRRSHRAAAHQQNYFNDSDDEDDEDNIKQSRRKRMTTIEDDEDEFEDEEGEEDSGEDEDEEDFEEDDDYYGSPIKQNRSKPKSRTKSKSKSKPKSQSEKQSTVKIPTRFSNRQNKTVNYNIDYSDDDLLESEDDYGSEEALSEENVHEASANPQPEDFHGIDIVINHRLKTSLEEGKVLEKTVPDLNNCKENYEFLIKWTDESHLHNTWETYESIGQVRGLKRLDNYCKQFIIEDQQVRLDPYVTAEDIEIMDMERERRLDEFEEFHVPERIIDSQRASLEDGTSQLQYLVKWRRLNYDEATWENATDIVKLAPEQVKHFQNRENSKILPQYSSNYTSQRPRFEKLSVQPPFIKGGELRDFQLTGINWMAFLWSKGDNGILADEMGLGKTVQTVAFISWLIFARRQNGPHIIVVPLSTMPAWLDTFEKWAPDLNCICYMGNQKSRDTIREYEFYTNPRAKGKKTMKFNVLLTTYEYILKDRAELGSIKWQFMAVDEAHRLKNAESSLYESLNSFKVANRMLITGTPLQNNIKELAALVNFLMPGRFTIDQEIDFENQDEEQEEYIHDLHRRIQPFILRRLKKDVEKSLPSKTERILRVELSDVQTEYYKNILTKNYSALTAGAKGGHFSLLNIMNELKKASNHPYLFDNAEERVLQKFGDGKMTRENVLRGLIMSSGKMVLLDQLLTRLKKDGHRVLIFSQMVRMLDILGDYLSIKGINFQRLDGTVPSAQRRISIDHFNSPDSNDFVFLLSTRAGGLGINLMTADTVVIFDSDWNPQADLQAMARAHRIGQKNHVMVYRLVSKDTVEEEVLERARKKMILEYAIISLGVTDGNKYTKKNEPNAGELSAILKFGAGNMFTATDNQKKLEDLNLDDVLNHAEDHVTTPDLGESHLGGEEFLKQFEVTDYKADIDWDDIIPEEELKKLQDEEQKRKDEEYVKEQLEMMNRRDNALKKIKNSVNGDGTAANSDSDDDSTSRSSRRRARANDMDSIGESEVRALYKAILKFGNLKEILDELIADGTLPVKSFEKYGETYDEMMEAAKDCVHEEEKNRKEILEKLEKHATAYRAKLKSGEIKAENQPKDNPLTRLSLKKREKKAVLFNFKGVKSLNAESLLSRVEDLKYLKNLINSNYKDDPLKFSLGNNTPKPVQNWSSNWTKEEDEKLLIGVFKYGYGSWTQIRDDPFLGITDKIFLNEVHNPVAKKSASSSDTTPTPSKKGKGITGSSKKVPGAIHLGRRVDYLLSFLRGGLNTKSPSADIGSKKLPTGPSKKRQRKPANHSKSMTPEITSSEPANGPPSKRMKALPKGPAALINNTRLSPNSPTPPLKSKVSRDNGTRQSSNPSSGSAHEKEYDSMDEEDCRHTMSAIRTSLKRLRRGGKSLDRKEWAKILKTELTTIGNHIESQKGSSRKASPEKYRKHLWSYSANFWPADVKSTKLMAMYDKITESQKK

Chain of Protein translocase subunit SecA (Escherichia coli (strain K12)) (P10408 whole entry): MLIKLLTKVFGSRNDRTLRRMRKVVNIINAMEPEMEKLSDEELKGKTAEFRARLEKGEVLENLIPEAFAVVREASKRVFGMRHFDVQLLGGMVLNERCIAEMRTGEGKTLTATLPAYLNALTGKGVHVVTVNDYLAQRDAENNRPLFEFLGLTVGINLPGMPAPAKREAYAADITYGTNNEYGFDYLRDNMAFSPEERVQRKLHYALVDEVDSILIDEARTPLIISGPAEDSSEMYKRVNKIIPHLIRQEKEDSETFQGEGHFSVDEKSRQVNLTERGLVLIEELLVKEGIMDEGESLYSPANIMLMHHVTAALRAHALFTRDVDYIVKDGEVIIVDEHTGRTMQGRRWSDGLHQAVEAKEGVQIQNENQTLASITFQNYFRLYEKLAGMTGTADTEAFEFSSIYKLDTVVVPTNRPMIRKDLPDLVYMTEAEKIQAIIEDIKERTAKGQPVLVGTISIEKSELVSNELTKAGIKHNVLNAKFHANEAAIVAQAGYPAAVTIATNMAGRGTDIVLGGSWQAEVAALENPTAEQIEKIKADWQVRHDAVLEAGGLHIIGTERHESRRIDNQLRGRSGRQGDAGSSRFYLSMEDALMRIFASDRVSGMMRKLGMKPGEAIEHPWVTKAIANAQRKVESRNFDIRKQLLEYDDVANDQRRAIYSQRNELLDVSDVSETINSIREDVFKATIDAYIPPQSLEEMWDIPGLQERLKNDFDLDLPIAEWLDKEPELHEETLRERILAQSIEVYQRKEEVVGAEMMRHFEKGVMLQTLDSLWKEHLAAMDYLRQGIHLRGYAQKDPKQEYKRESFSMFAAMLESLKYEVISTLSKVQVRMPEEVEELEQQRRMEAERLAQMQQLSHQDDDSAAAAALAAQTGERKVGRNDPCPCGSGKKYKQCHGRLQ
Chain of Sialic acid-binding Ig-like lectin 9 (Homo sapiens) (Q9Y336 whole entry): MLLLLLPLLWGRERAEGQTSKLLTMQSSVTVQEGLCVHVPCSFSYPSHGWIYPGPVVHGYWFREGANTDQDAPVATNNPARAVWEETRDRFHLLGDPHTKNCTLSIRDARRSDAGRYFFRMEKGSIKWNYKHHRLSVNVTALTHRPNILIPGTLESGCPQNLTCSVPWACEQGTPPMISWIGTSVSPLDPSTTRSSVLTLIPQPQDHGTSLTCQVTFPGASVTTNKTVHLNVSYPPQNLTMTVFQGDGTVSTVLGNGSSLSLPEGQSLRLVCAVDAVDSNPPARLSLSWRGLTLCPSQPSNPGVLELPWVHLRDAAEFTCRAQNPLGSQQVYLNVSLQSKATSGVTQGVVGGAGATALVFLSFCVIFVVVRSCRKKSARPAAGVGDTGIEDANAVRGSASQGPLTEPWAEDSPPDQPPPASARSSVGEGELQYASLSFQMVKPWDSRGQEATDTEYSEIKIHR

| Compound | Percent Effect [1] | Percent Effect [2] | Percent Effect [3] | Percent Effect [4] | Percent Effect (Trypanosoma cruzi) | Percent Effect [5] | Percent Effect [6] | Percent Effect (Homo sapiens) | Percent Effect [7] | Percent Effect [8] | Percent Effect [9] |
| --- | --- | --- | --- | --- | --- | --- | --- | --- | --- | --- | --- |
| COc1cccc(CCC2CCCN(C(=O)C3=NN(C)C(=O)CC3)C2)c1 (stereo not drawn) | -0.975% | -10.8% | -2.43% | -1.4% | -3.28% | 0.952% | 3.79% | 6.9% | 3.7% | 4.88% | -1.44% |
| Cc1cnn(CC2CCCCN2Cc2nnc(C3CC3)n2C)c1 (stereo not drawn) | -1.18% | -1.27% | 5% | -0.259% | 5.85% | 0.215% | 8.75% | -10.1% | 3.12% | 5.06% | -2.78% |
| Cc1ccc(NC2CCN(C(=O)Cn3nc(C)cc3C)CC2)nn1 | -1.08% | 15.8% | -0.776% | 6.59% | -0.376% | -0.766% | 17.9% | 6.37% | 3.43% | 12.2% | -1.72% |
| COCCN1C[C@@H](C)[C@@]2(COCCN(C(=O)c3cnc(C)cn3)C2)C1 | 0.144% | 10.7% | 6.23% | 3.86% | -3.28% | -21.3% | 12.7% | -11.1% | -5.21% | 12.5% | -6.61% |
| CC(=O)c1cccc(OCC(=O)NS(=O)(=O)c2ccc(C)s2)c1 | -6.93% | 12.7% | -2.86% | 9.9% | 4.63% | -4.56% | 3.85% | -8.7% | 3.45% | 13.9% | -6.95% |
| Cc1nc(N)cc(C2CN(C(=O)c3ccn(C)n3)CCO2)n1 (stereo not drawn) | -6.21% | 17.6% | 0.477% | 3.12% | 0.198% | -3.94% | 10.4% | 8.03% | 3.23% | 16.9% | -24.2% |
| CNC(=O)C1(CCCc2cccnc2)CCCCN1 (stereo not drawn) | -1.25% | 23% | 5.4% | -8.22% | 3.95% | 0.696% | 17.6% | 19% | 1.07% | 9.09% | -15.7% |
| O=C(C1CC=CC1)N1C[C@@H]2[C@@H](C1)OCC(=O)N2Cc1cccnc1 | -2.28% | -2.6% | 12.1% | 3.67% | 0.888% | -3.23% | 0.87% | 15% | 2.12% | 6.41% | -4.72% |
